As usually defined, the inhibition is the change of the read-out against control, counted positive when it falls.

The campaign covered roughly 360,000 compounds. About 2,800 (0.78%) were called active. Only a selection was taken, and actives are over-represented in it overall. A number with no mark means an inactive call. Cut-off read from the data, not from the text of the source: active = inhibition above about 26%; inactive = the rest.

This test has as its system Nicotinate-nucleotide adenylyltransferase NadD (Staphylococcus aureus N315). Briefly: S. aureus NadD enzyme activity blockers – biochemical, colorimetric, uHTS, primary screen (AID 602399). The following applies: purified NadD enzyme, colorimetric absorbance read-out; at 20 µM; hits give high values.
Consider `CCn1cc(C(=O)NCC2CCCO2)c(=O)c2cc(S(=O)(=O)N3CCCCC3)ccc21` (stereo unspecified), for which the inhibition is 8.79%. In the case of `N#Cc1ccc(CSc2ncccn2)cc1`, the inhibition was -1.45%.

Take `Cc1c(CN2CCCCC2)c(O)n(CCO)c(=O)c1C#N`: the inhibition is -2.39%.

Turning to `O=C1NC(O)CCN1C1CC(O)C(CO)O1` (stereo unspecified), the inhibition is -1.72%. For `Cc1ccc(C(=O)NNC(=O)c2cc3cc4ccccc4nc3s2)cc1`, the inhibition is 31.4% (active). Take `CC(=O)c1ccc(N2C(=NC(=O)C(C)C)SC3CS(=O)(=O)CC32)cc1` (stereo unspecified): the inhibition is -3.55%.

For `O=C(NC(=O)N1CCSCC1)c1c(Cl)cccc1Cl`, the inhibition was 17.8%. As for `O=C1Nc2cc(C(=O)N3CCN(c4ccc(F)cc4)CC3)ccc2NC1CSCc1cccc(F)c1` (stereo unspecified), the inhibition was 36.8% (active). Regarding `Cc1ccc(N(CC(=O)NCC2CCCO2)C(=O)CNS(=O)(=O)c2ccc(Cl)cc2)cc1` (stereo unspecified), the inhibition is 2.66%. For `Cc1cccn2c(CN(C)C3CCCc4ccccc43)c(C(=O)N3CCOCC3)nc12` (stereo unspecified), the inhibition is -3.79%. Regarding `CC(C)(C)C(=O)c1cnc(Nc2ccccc2)s1`, the inhibition was -4.48%. `CCCCCCC(=O)Nc1nc(C)c(-c2csc(Nc3cccc(OC)c3)n2)s1`: the inhibition is 17.7%. In the case of `COC(=O)c1cccc(N(CC(=O)NCC2CCCO2)C(=O)CCC(=O)Nc2cc(C)on2)c1` (stereo unspecified), the inhibition was -10.6%. Regarding `CN(CC(=O)NCc1ccc2c(c1)OCO2)CC(=O)Nc1ccc(F)c(F)c1F`, the inhibition is -3.42%.

As for `O=C1CC2(CC(c3ccc(Cl)cc3)=NO2)C(=O)N1c1ccccc1` (stereo unspecified), the inhibition was -6.96%.

`Cc1ccc(-c2ccc(/C=C(\C#N)C(N)=S)o2)c([N+](=O)[O-])c1`: the inhibition was -3.57%. Under `COc1ccc(C2=NN(C(=O)CSc3nc(=O)n4ccc(C)cc4n3)C(c3ccc(C)cc3)C2)cc1` (stereo unspecified) stands 36.1% (active); under `C[C@H]([C@@H](O)[C@@H](O)[C@@H](C)C(C)(C)C)[C@H]1CC[C@H]2C3CC[C@H]4C[C@H](OS(=O)(=O)O)[C@@H](OS(=O)(=O)O)C[C@]4(C)[C@H]3CC[C@]12C` (stereo partly specified), 11.9%; under `Cc1noc(C)c1NC(=O)Nc1ccc2c(c1)C(=O)N([C@H](C)CO)C[C@H](C)[C@@H](CN(C)C(=O)Nc1ccc(C(F)(F)F)cc1)O2`, 3.74%. Under `CC(=O)Nc1ccc(S(=O)(=O)N2CCN(S(=O)(=O)c3cccs3)CC2)cc1` stands 0.0869%; under `Cc1c(S(=O)(=O)NCc2ccccc2)c(=O)n(C)c(=O)n1C`, -3.14%. Under `Cc1ccc(C2=NN(C(=O)CSc3nc(N)cc(N)n3)C(c3ccco3)C2)cc1` (stereo unspecified) stands 4.52%. As for `Cc1cccc(-c2oc3ccc(-c4ccc5c(c4)OCO5)cc3c2C#Cc2cncn2C)c1`, the inhibition is 26.9%.

`COc1ccccc1N(CC(=O)N1CCCCC1)S(=O)(=O)c1ccccc1`: the inhibition is 0.503%. With `CN(C)Cc1c(C(=O)N/N=C/c2ccccc2OCc2ccc(F)cc2)nnn1-c1nonc1N`, the inhibition is 5.11%. Consider `O=C(CSc1nnc(COc2ccc(Cl)cc2)n1Cc1ccco1)N1CCNC1=O`, for which the inhibition was 4.26%. As to `Cc1ccc(C(=O)COC(=O)c2cccc(N3C(=O)c4c(C)nc5ccccc5c4C3=O)c2)cc1C`, the inhibition was 29.7% (active). In the case of `COc1ccc(NC(=O)C2CCC(CNc3c(N4CCCCC4)c(=O)c3=O)CC2)c(OC)c1` (stereo unspecified), the inhibition is 1.77%. In the case of `CCOc1cc(/C=C/C(=O)OCC(=O)NCCN2C(=O)CSC2=O)ccc1OCC(C)C` it was 0.893%. In the case of `O=C(CCc1ccccc1)NNc1ccc(F)cc1` it was -2.34%. Under `COc1ccc2oc(=O)cc(CN3CCOCC3)c2c1` stands 0.645%; under `CCOC(=O)/C=c1\s/c(=C\c2ccc(C#N)cc2)c(=O)n1CC(=O)Nc1cccc(C)c1C`, 32.6% (active); under `CCC(C(=O)OC)n1cnc2c(oc3ccccc32)c1=O` (stereo unspecified), -0.579%.

In the case of `CN(CCC1CCOCC1)Cc1cn[nH]c1-c1ccc(-c2ccccc2)cc1`, the inhibition is -6.91%. Consider `COc1ccc2c(c1OC)C(=O)N(c1ncn[nH]1)C2`, for which the inhibition is 0.954%.

`Cc1cc(O)c(C(=O)/C=C/c2c(F)c(F)c(F)c(F)c2F)c(=O)o1`: the inhibition was 30% (active).

Turning to `NC(c1ccccc1)c1csc(NC(=O)Nc2cccc(C(F)(F)F)c2)n1` (stereo unspecified), the inhibition was 3.58%.

Take `COc1cc(Cl)cc(C2NC(=O)NC(C)=C2C(=O)NCc2ccccc2)c1O` (stereo unspecified): the inhibition is -2.49%.

Take `O=S(=O)(c1ccc(Cl)cc1)N1CCCN(c2ccc(C(F)(F)F)cn2)CC1`: the inhibition is -6.85%. In the case of `CCCN(CCC)c1ccc(C(O)c2nnc(-c3ccccc3)o2)cc1` (stereo unspecified), the inhibition is 3.67%. Under `Cc1nc(N2CCOCC2)c2c(C)c(C(=O)Nc3ccc(C(F)(F)F)cc3)sc2n1` stands -4.82%; under `O=C(COC(=O)c1cccnc1Cl)Nc1ccc(S(=O)(=O)N2CCOCC2)cc1`, -4.21%. For the compound `CCC1CCc2c(sc(NC(C)=O)c2C#N)C1` (stereo unspecified), the inhibition was 1.07%. In the case of `CN(C(=O)CC1C(=O)NCCN1Cc1ccc(F)cc1Cl)C1CCCCC1` (stereo unspecified) it was 3.03%; in that of `Cc1cc2nc(-c3ccco3)c(Cc3cccc(F)c3)n2c(C)c1Br`, 50.5% (active). In the case of `O=Cc1cn(-c2ccccc2)nc1-c1ccccn1` it was -0.605%; in that of `Cc1ccc(C(=O)COC(=O)CCN2C(=O)C3C4CCC(C4)C3C2=O)cc1C` (stereo unspecified), 4.2%; in that of `C/C(=N\NC(=O)c1ccc(NS(=O)(=O)c2cccs2)cc1)c1ccc2ccccc2c1`, 11.2%. `Nc1ccc2nc3c(=O)[nH]c(=S)[nH]c3nc2c1`: the inhibition was 70.1% (active). For the compound `CC(C)Oc1ccc(/C=C(\NC(=O)/C=C/c2ccco2)C(=O)NCCc2nc3ccccc3[nH]2)cc1`, the inhibition was 40.3% (active). `Cc1c(Cl)c([N+](=O)[O-])nn1CCCC(=O)NC(C)c1ccccc1` (stereo unspecified): the inhibition was 1.25%.

Consider `CCNC(=O)Nc1ccc(S(=O)(=O)Nc2cnc(C)nc2C)cc1`, for which the inhibition was 4.03%. In the case of `CCC1C(C#N)=C(SC)NC2=C1C(=O)CC(C)(C)C2` (stereo unspecified) it was 0.666%; in that of `CCCCCCc1cc2cc(-c3nnc(-c4ccccc4)o3)c(=O)oc2cc1O`, 87.5% (active); in that of `Cc1cc(C=O)c(C)n1-c1ccc(NC2CCCCC2)c([N+](=O)[O-])c1`, 0.0872%. On to `Cc1c(C#N)c(NC(=O)c2ccccc2)n(Cc2ccccc2)c1C`, for which the inhibition was -5.49%. In the case of `CN(C)c1ccc(-n2cccc2/C=N/n2cnnc2)cc1` it was -0.713%; in that of `CS(=O)(=O)c1sc2nc(-c3ccccc3)cc(-c3ccccc3)c2c1N`, 43.8% (active); in that of `COc1cccc(CNC(C)C(=O)Nc2ccc(S(=O)(=O)N3CCCC3)cc2)c1` (stereo unspecified), 0.261%.

As to `CCn1cc(CN2CCN(CC(C)(C)C)C(CCO)C2)c2ccccc21` (stereo unspecified), the inhibition is -1.34%. In the case of `CC(=O)NS(=O)(=O)c1ccc(N/C(N)=N/c2nc(C)cc(C)n2)cc1`, the inhibition is 4.03%. For the compound `Cc1ccc(N2C(=O)S/C(=C/c3cn(C)c4ccccc34)C2=O)cc1`, the inhibition is 2.76%. With `CC/C(=N\NC(=O)c1ccccc1Cl)c1ccc(Br)s1`, the inhibition was -6.6%.

With `O=C1NC[C@H](Cc2ccc(O)cc2)N(C[C@@H]2CCCN2C[C@H](Cc2ccccc2)N2C[C@H](Cc3ccccc3)N(CC3CCCCC3)C(=O)C2=O)C1=O`, the inhibition was 38.8% (active). As to `O=C(COC(=O)c1ccc(Oc2ccccc2)cc1)Nc1nnc(-c2ccccc2)o1`, the inhibition was 47.6% (active). Consider `COC(=O)c1ccc(CSc2nnc(NC(C)C)s2)cc1`, for which the inhibition was -1.36%.

As to `O=C(OCc1cn(-c2ccc(Cl)c(Cl)c2)nn1)c1ccccc1Cl`, the inhibition was 0.666%. For the compound `C/C(CC(=O)Nc1ccc(Cl)cc1)=N\NC(=O)C(=O)NCCO`, the inhibition is 2.33%. `CN(C)c1ccc(-n2cccc2/C=C2/SC(=Nc3ccc(F)cc3)NC2=O)cc1`: the inhibition is 24.9% (active). Regarding `O=[N+]([O-])c1ccc(Oc2ccc(F)cc2Br)c2ccncc12`, the inhibition was 4.81%. In the case of `O=C1N(c2ccccc2)C(=Nc2ccccc2)SC12CC2`, the inhibition is -4.95%.

Turning to `CCOc1ccccc1C1CC(c2ccc(Cl)cc2)Nc2nc(N)nn21` (stereo unspecified), the inhibition was 9.48%. Consider `COC(=O)[C@]12CCCCC=C1N(Cc1ccc(Cl)cc1Cl)C(=O)[C@H](CC(=O)NCc1cccc3ccccc13)C2`, for which the inhibition is 16.3%. `CCCCN(C(=O)c1ccc(S(=O)(=O)N2CCOCC2)cc1)C1CCS(=O)(=O)C1` (stereo unspecified): the inhibition is -1.78%. Turning to `Cc1ccc(N=C2NC(=O)/C(=C/C=C/c3ccco3)S2)cc1C`, the inhibition is 37.2% (active). `CC(=O)NCCn1c(SCC(=O)Nc2ccc(C)cc2)nc2ccccc2c1=O`: the inhibition was -6.19%.

Turning to `Nc1nc2n(n1)C(c1ccco1)CC(c1ccc(Cl)c(Cl)c1)N2` (stereo unspecified), the inhibition was 47.1% (active).

On to `C#Cc1cc(N2CCN(C(=O)c3ccoc3)CC2)n2nc(-c3cccc(Cl)c3)cc2n1`, for which the inhibition was 35.4% (active). Under `Cc1ccc(S(=O)(=O)N(C)C)cc1NC(=O)C1Cc2ccccc2CN1C(=O)c1ccco1` (stereo unspecified) stands 2.17%.

For the compound `CCOc1ccc(NC(=O)CCNC(=O)c2ccc(Br)cc2)cc1`, the inhibition was -10.7%. For `CCN(C(=O)CN1CCN(Cc2ccccc2)CC1)c1c(N)n(Cc2ccccc2)c(=O)[nH]c1=O`, the inhibition was -5.19%. Turning to `Cc1ccc(S(=O)(=O)NC(=O)COc2ccccc2C)cc1`, the inhibition is -3.06%. Under `Cn1c(=O)[nH]c(=O)c2c1nc(CN1CCN(c3ccccc3F)CC1)n2CCc1ccccc1` stands 0.696%. Turning to `CCc1ccc2c(c1)C1(NN=C(c3ccccc3)S1)C(=O)N2` (stereo unspecified), the inhibition is 3.11%. In the case of `CN1CCN(C(=O)/C(=C\c2ccc3c(c2)OCO3)NC(=O)c2cccs2)CC1` it was -6.87%. As for `O=C1CC(c2cccc(Cl)c2)CC(O)=C1C=Nc1ccccc1` (stereo unspecified), the inhibition was -3.63%.

For `Cc1ccc(C)c(OCCC(=O)OCC(=O)c2ccc3c(c2)NC(=O)CO3)c1`, the inhibition is -5.39%.

As for `Cc1nc(-c2ccc(F)cc2)c(CC(=O)Nc2cc(S(=O)(=O)N3CCCCC3)ccc2C)s1`, the inhibition is 6.89%. In the case of `Nc1cccnc1Sc1ccccc1` it was -5.1%. `O=C(CSc1ncn[nH]1)Nc1nc(-c2cccc([N+](=O)[O-])c2)cs1`: the inhibition was -5.15%.

For `CCOC(=O)c1sc(=NC(=O)c2ccc(Br)cc2)n(C)c1C`, the inhibition was -0.0934%.

The values are drawn from PubChem BioAssay AID602399 (Sanford-Burnham Center for Chemical Genomics, 2012).
